Reference: the supplement of paper PMC6897291

Legend:
[1] = tested on: U-2932; assay: growth inhibition by drug alone (1 - RLU/untreated control) (fraction); higher = stronger inhibition; conditions: 177Lu-lilotomab satetraxetan 0 ug/ml
Method in brief: (§1)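 With or without 18 h pretreatment by a radiolabelled anti-CD37 antibody conjugate (~600 MBq/mg; 0.5 µg/ml RIVA, 1 µg/ml U-2932), RIVA and U-2932 cells were washed and plated at 3,000 cells/well. Pre-printed compound doses were 10/100 nM for RIVA and 10/1,000 nM for U-2932. Growth inhibition uses RealTime-Glo RLU relative to the untreated no-drug wells. The calculation is 1 − RLU/mean of 48 such wells per plate, with reads daily from day 3 after 1 h at 37°C.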

[2] = tested on: RIVA; assay: as above; conditions: 177Lu-lilotomab satetraxetan 0 ug/ml
Method in brief: as §1

[3] = tested on: U-2932; assay: growth inhibition by drug plus 177Lu-lilotomab satetraxetan (1 - RLU/untreated control) (fraction); higher = stronger inhibition; conditions: 177Lu-lilotomab satetraxetan 1 ug/ml
Method in brief: as §1

[4] = tested on: RIVA; assay: as above; conditions: 177Lu-lilotomab satetraxetan 0.5 ug/ml
Method in brief: as §1

Structure (SMILES)	growth inhibition by drug alone ([1]; 10 nM, time (day): 3)	growth inhibition by drug alone ([1]; 10 nM, time (day): 4)	growth inhibition by drug alone ([1]; 10 nM, time (day): 5)	growth inhibition by drug alone ([1]; 10 nM, time (day): 6)	growth inhibition by drug alone ([1]; 1000 nM, time (day): 3)	growth inhibition by drug alone ([1]; 1000 nM, time (day): 4)	growth inhibition by drug alone ([1]; 1000 nM, time (day): 5)	growth inhibition by drug alone ([1]; 1000 nM, time (day): 6)	growth inhibition by drug alone ([2]; 10 nM, time (day): 3)	growth inhibition by drug alone ([2]; 10 nM, time (day): 4)	growth inhibition by drug alone ([2]; 10 nM, time (day): 5)	growth inhibition by drug alone ([2]; 10 nM, time (day): 6)	growth inhibition by drug alone ([2]; 100 nM, time (day): 3)	growth inhibition by drug alone ([2]; 100 nM, time (day): 4)	growth inhibition by drug alone ([2]; 100 nM, time (day): 5)	growth inhibition by drug alone ([2]; 100 nM, time (day): 6)	growth inhibition by drug plus 177Lu-lilotomab satetraxetan ([3]; 10 nM, time (day): 3)	growth inhibition by drug plus 177Lu-lilotomab satetraxetan ([3]; 10 nM, time (day): 4)	growth inhibition by drug plus 177Lu-lilotomab satetraxetan ([3]; 10 nM, time (day): 5)	growth inhibition by drug plus 177Lu-lilotomab satetraxetan ([3]; 10 nM, time (day): 6)	growth inhibition by drug plus 177Lu-lilotomab satetraxetan ([3]; 1000 nM, time (day): 3)	growth inhibition by drug plus 177Lu-lilotomab satetraxetan ([3]; 1000 nM, time (day): 4)	growth inhibition by drug plus 177Lu-lilotomab satetraxetan ([3]; 1000 nM, time (day): 5)	growth inhibition by drug plus 177Lu-lilotomab satetraxetan ([3]; 1000 nM, time (day): 6)	growth inhibition by drug plus 177Lu-lilotomab satetraxetan ([4]; 10 nM, time (day): 3)	growth inhibition by drug plus 177Lu-lilotomab satetraxetan ([4]; 10 nM, time (day): 4)	growth inhibition by drug plus 177Lu-lilotomab satetraxetan ([4]; 10 nM, time (day): 5)	growth inhibition by drug plus 177Lu-lilotomab satetraxetan ([4]; 10 nM, time (day): 6)	growth inhibition by drug plus 177Lu-lilotomab satetraxetan ([4]; 100 nM, time (day): 3)	growth inhibition by drug plus 177Lu-lilotomab satetraxetan ([4]; 100 nM, time (day): 4)	growth inhibition by drug plus 177Lu-lilotomab satetraxetan ([4]; 100 nM, time (day): 5)	growth inhibition by drug plus 177Lu-lilotomab satetraxetan ([4]; 100 nM, time (day): 6)
CCC[C@H](NC(=O)/C(C#N)=C/c1cccc(Br)n1)c1ccccc1	0.109	0.0652	-0.0661	-0.128	0.0251	0.0639	-0.0194	-0.182	-0.0156	-0.0305	-0.179	-0.663	-0.455	-0.31	-0.323	-0.514	0.0639	0.1	0.129	0.098	0.0285	0.0599	0.115	0.183	0.529	0.596	0.601	0.61	0.35	0.448	0.465	0.478
O=C(O)c1ccc2c(c1)nc(Nc1cccc(Cl)c1)c1ccncc12 [cx-4945 (Silmitasertib)]	0.0111	-0.0226	-0.00497	0.0386	0.0436	0.0306	-0.0126	-0.0489	-0.142	-0.128	-0.161	-0.291	0.0492	-0.00845	-0.0374	-0.111	0.0376	0.0473	0.0445	0.189	0.0211	0.0508	0.0545	0.159	0.409	0.518	0.528	0.542	0.413	0.47	0.487	0.468
